# Rows were chosen to be rich in hits. Some 1% of all compounds tested hit in one or more screens of this group.
# PriA SSB inh: K. pneumoniae PriA-SSBct interaction inhibition | AlphaScreen SSBct-PriA binding, biotinylated peptide | inhibition, % at 33 µM | 0.6% of 430,000 active | AID 1272365; in the data active = inhibition mostly above about 37%, no sharp cut-off; inactive = mostly below about 20%;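 also: plate controls were negative control peptide for no effect and reference peptide for full effect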
# Mtb BioA inh: blocks M. tuberculosis BioA enzyme activity; purified M. tuberculosis BioA enzyme, plate reader; inhibition, % at 9.99 µM; 0.096% of 360,000 active; in the data active = inhibition above about 40%
# PrP 5UTR inh: inhibition of PrP 5' UTR reporter expression; cell-based PrP 5' UTR mRNA reporter, plate reader; inhibition, % (no concentration beside the values); 0.35% of 340,000 active; AID 488862; in the data active = inhibition above about 52%; also: 0 = median of the neutral control wells
# Mtb hypoxia rep: inhibitors of hypoxia-regulated fluorescent reporter in Mycobacterium tuberculosis. M. tuberculosis hypoxia-regulated fluorescent reporter, fluorescence. fluorescence inhibition, % (no concentration beside the values). 0.1% of 300,000 active. AID 1159583; in the data active = fluorescence inhibition mostly above about 23%, no sharp cut-off; inactive = mostly below about 17%
# FadD28 binding: inhibitors of Mycobacterium tuberculosis FadD28 bisubstrate binding. FadD28 bisubstrate probe binding, fluorescence polarization. inhibition, % at 12.5 µM. 0.22% of 360,000 active. AID 588549; in the data active = inhibition above about 8.5%, passing the limit was not always enough
# TcdB inh: TcdB glycohydrolase inhibition | P18177 | AID 652162 | TcdB glycohydrolase enzymatic assay, plate reader | inhibition, % at 9.99 µM | 0.24% of 350,000 active; in the data active = inhibition above about 10%
# Target sequence (P18177 whole entry, looked up): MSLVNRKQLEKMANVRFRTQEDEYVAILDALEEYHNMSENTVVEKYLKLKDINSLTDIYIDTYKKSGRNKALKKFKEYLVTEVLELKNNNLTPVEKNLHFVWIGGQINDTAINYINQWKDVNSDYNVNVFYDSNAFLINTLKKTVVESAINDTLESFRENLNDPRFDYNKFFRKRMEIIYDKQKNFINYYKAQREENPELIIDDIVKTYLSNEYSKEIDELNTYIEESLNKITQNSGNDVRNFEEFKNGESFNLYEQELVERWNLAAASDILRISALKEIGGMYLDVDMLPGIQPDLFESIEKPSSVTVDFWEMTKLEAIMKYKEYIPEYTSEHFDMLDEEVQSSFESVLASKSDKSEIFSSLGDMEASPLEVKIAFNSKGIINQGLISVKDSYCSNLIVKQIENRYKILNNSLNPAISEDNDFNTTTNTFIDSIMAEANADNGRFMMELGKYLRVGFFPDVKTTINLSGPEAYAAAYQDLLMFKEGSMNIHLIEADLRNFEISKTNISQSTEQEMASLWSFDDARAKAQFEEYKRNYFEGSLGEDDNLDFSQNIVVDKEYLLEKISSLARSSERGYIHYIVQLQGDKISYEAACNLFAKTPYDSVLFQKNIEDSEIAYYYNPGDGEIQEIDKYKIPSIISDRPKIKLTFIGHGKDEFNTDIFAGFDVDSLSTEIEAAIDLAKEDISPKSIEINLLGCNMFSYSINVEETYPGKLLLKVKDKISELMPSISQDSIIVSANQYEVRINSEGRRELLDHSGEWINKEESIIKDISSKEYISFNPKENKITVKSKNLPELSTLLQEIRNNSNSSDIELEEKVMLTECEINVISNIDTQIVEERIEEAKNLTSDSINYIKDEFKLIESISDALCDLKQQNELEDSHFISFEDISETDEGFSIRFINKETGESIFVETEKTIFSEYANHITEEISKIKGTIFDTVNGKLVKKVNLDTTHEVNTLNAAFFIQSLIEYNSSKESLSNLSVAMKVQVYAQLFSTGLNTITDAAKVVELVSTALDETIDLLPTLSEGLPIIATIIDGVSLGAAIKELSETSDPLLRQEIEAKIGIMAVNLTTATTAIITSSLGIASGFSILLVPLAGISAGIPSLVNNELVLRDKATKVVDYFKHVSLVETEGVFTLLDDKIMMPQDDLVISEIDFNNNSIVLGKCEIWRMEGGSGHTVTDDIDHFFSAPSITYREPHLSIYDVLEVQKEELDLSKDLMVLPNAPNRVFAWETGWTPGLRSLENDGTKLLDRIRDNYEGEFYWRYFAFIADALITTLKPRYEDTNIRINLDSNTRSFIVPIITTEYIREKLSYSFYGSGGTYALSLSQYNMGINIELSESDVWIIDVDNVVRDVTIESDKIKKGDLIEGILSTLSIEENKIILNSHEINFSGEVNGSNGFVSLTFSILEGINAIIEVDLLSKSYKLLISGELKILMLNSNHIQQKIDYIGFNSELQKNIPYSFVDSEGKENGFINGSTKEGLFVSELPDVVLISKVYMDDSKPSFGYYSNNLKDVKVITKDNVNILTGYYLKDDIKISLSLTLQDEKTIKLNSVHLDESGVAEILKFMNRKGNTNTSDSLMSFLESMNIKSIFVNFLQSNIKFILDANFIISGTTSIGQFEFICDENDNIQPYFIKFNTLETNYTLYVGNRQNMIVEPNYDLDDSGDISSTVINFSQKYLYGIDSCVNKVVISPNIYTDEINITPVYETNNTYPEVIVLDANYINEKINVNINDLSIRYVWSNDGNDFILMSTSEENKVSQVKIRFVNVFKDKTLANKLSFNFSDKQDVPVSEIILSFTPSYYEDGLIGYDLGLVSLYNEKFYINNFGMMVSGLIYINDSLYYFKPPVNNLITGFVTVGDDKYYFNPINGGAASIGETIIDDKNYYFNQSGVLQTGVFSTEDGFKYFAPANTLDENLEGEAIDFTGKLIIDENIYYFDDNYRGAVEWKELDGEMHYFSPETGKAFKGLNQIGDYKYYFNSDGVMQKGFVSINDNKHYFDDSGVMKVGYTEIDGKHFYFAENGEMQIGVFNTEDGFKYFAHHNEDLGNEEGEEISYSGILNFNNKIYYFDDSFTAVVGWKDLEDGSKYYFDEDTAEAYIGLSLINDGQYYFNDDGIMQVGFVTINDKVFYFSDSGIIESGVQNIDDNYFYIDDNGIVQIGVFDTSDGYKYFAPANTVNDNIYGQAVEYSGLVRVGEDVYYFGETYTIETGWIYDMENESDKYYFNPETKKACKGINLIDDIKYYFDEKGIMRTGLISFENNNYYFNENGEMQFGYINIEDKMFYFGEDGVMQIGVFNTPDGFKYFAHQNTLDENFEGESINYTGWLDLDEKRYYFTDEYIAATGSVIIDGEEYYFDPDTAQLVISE
# * = called active by the depositor; ? = inconclusive; · = no result given; + = active, no number; ! = repeats disagree.
SMILES,PriA SSB inh,Mtb BioA inh,PrP 5UTR inh,Mtb hypoxia rep,FadD28 binding,TcdB inh
Cc1onc(-c2ccccc2)c1C(=O)N(Cc1ccco1)Cc1cccs1,-15.3,·,-2.4,2.6,-3.8,16.2*
O=C(c1ccccc1F)N1CCN(c2ccc(-c3ccccn3)nn2)CC1,108.0*,·,·,·,·,·
Cc1ccc(NC(=O)C(=O)NCc2ccccn2)c([N+](=O)[O-])c1,3.0,·,·,·,·,·
Nc1c(O)ccc2cccnc12,29.7,·,·,·,·,·
Cc1ccc(NC(=O)CN2C(=O)N/C(=C\c3cccn3-c3cccc(C(=O)O)c3)C2=O)cc1,-6.1,-0.5,-8.9,-3.8,?,·
O=C(Nc1ccc(Cl)cn1)C1CCN(S(=O)(=O)c2cccs2)CC1,-5.8,-3.6,1.1,-4.7,-0.8,0.3
COc1ccc(-n2c(NN)nc3sc4c(c3c2=O)CCCC4)cc1,1.6,-4.5,-13.5,14.7,-2.6,-0.4
CC(=O)Nc1ccc(NC(=O)CN(C)CC(=O)Nc2ccccc2Br)cc1,-3.2,·,-16.6,5.1,0.1,-0.6
Cc1cc(NC(=O)C(c2ccccc2)c2ccccc2)on1,-14.0,·,·,·,·,·
Cc1ccc(NC(=O)Nc2cccc(Cl)c2)c(C(=O)O)c1,-2.3,·,-14.5,-1.0,1.5,·
COCCn1c(C)cc(/C=N/NC(=O)c2cc3ccccc3cc2O)c1C,·,·,-26.5,·,10.9*,·
COc1ccccc1N1C(=O)c2cccc3c(C(=O)O)ccc(c23)C1=O,1.1,-8.1,3.1,-9.2,1.0,·
Cc1ncc(CO)c(C=NNc2cccc(Cl)n2)c1O,-1.9,·,·,4.7,·,·
Cc1cc(C)c2c(=O)[nH]c(SCc3ccccc3)nc2n1,-16.3,·,-30.6,4.9,-4.2,0.3
Cc1ccc2nc(Nc3nc(C)cc(C(F)(F)F)n3)nc(C)c2c1,-6.5,·,-7.3,-52.9,-2.1,·
CCOC(=O)Cc1csc(NC(=O)COc2ccc3c(c2)CCC3)n1,-11.0,0.1,-20.7,5.6,-2.0,-0.8
Cc1c(NC(=O)C23CC4CC(CC(C)(C4)C2)C3)c(=O)n(-c2ccccc2)n1C,-4.3,·,-10.5,-74.0,0.7,·
O=C(NNC(=S)NC(=O)c1cccnc1)c1ccccc1,-1.5,-0.8,1.7,0.4,0.8,·
CN1C(=O)/C(=C\c2ccc(N(C)C)cc2)OC1=S,-15.3,-1.9,-37.5,·,0.7,-1.1
Oc1ccccc1N=Cc1ccc[nH]1,0.3,-0.6,-20.1,81.1*,-2.6,·
CCc1ccc2oc(-c3ccc(OC)cc3)cc(=Nc3c(C)n(C)n(-c4ccccc4)c3=O)c2c1,43.8*,·,-88.6,24.6,0.1,-3.6
CCCCCCCCCCCC1=C(O)C(=O)C=C(O)C1=O,-14.3,0.2,3.4,·,-1.2,·
CCOc1ccc(-c2nnc3ccc(=S)[nH]n23)cc1,-4.0,·,·,·,·,·
COc1ccc(NC(=O)CSc2ccc([N+](=O)[O-])cc2)cc1S(=O)(=O)N1CCOCC1,5.6,·,-14.5,-9.4,12.1*,0.5
NCC(O)Cn1c2ccccc2c2ccccc21 (stereo unspecified),-5.0,·,·,·,·,·
SMILES,PriA SSB inh,Mtb BioA inh,PrP 5UTR inh,Mtb hypoxia rep,FadD28 binding,TcdB inh
COc1ccc(-c2ccc(/C=C3\SC(=S)N(C(C(=O)O)c4ccccc4)C3=O)o2)cc1 (stereo unspecified),5.0,·,·,·,·,·
Cc1nn(C)c(C)c1N1C(=O)c2cccc3c(N)ccc(c23)C1=O,-2.6,-232.5,-21.6,-24.3,4.1,·
Cc1cc(C(=O)NNc2ccc(C)c(C)c2)no1,-8.0,·,-24.5,6.3,-1.5,60.7*
CN(C)c1ccc2cc(S(=O)(=O)O)cc(O)c2c1,12.3,-4.6,3.4,2.4,19.3*,-9.6
CNC(=S)Nc1ccc(-c2nc3ccc(C)cc3s2)cc1,-13.0,-0.3,-5.4,36.7*,-5.8,0.5
NC1=NC2(CS1)CSC(N)=N2,·,·,·,·,·,1.1
CNc1ccc(-c2cccc(C#N)c2)cn1,·,-0.2,·,·,-5.2,-0.2
Nc1cc2cccnc2c2ncccc12,151.5*,·,·,·,·,·
NC(N)=Nc1ccc(C=C2C=Cc3ccccc32)cc1,41.9*,·,-28.0,·,-9.1,3.0
O=C(c1ccco1)N(CCCn1ccnc1)c1nc2ccccc2s1,72.2*,·,·,·,·,·
Cc1ccc(S(=O)(=O)NNC(=O)Nc2ccccc2F)c(C)c1,-6.0,-0.5,-21.9,11.9,-4.4,-1.1
c1csc(-c2noc(CN3CCOCC3)n2)c1,7.9,·,-46.6,12.3,-2.5,0.8
COc1ccc(Nc2ccnc(Nc3ccc(OC)cc3)n2)cc1,44.9*,·,-85.1,2.0,-2.2,·
O=C(N/N=C/c1cc(Br)c(O)c(Br)c1O)c1ccc2c(c1)OCCO2,·,-0.7,-15.7,·,12.4*,-0.2
COc1ccccc1C1=NNC(=NCc2ccccc2)SC1,15.5,·,-31.6,14.0,-1.3,10.1*
COc1ccc(/C=C2/NC(=O)N(CC(=O)Nc3cccc(C)c3)C2=O)cc1O,-5.9,3.8,-16.2,3.1,18.1*,3.0
COc1ccc(/C=C/C(=O)NC(=S)NNC(=O)c2cnccn2)cc1,-7.0,·,13.4,·,-4.1,0.6
O=C(NN=Cc1ccco1)c1ccccn1,59.6*,·,·,1.9,·,·
CN(C)/C=C(\C#N)C(=O)Nc1ccccc1,-10.5,·,-22.9,10.1,-4.6,0.3
Nc1cc(N)cc(C(=O)OCC(=O)Nc2cc(S(=O)(=O)N3CCCCC3)ccc2Cl)c1,1.5,-1.1,-11.0,-8.1,-5.4,11.0*
Cc1c(Br)c(=O)oc2c(Br)c(O)ccc12,-5.2,·,-0.8,-1.9,-0.2,0.9
NNc1ncnc2c1cnn2-c1ccccc1,63.6*,·,1.7,6.2,-5.2,·
O=C(CSc1ccc(-c2ccccn2)nn1)NC1CCCCC1,72.0*!,·,-24.6,12.7,-1.9,1.8
O=C(Nc1nc(-c2ccccn2)cs1)C12CC3CC(CC(O)(C3)C1)C2,76.4*,·,-46.6,7.5,-2.2,1.1
CCCc1ccc(C2C3=C(CC(C)(C)CC3=O)NC3=C2C(=O)c2ccccc23)cc1 (stereo unspecified),47.1*,-1.9,-5.4,-1.8,-0.6,-10.3
SMILES,PriA SSB inh,Mtb BioA inh,PrP 5UTR inh,Mtb hypoxia rep,FadD28 binding,TcdB inh
O=C1/C(=C/c2cccnc2)SC(=NCc2ccccc2)N1Cc1ccccc1,-8.2,·,-8.1,-0.8,0.3,10.1*
O=C(O)/C=C/c1nc2ccccc2s1,-1.0,·,·,·,·,·
Cc1ccc(Nc2nc(=O)[nH]nc2C)cc1,-13.0,0.5,·,4.8,-2.5,·
NNc1ncnc2c1cnn2-c1ccc(F)cc1,72.6*,·,·,·,·,·
CN1CCC/C1=C/C=C1\SC(=S)NC1=O,-1.1,·,-27.8,41.2*,1.3,-10.8
O=C(CCS(=O)(=O)c1ccc(Cl)cc1)N1CCN(c2ccccc2F)CC1,0.8,3.1,-13.5,13.1,-0.1,·
